This is a sample that favours compounds with a hit; in the whole collection about 6.7% have one here.
KB-3-1 tox: qHTS assay for MDR1-selective chemotherapeutics: Primary screen using the parental adenocarcinoma cell KB-3-1. KB-3-1 viability, CellTiter-Glo ATP luminescence, 72 h. Potency, µM (titrated, usually from 46.1 µM), hits mostly cytotoxic. 1.4% of 400,000 active. AID 1347075, 2019; further: on the % scale 0 is the no-effect control and ±100 the full control effect; nearly all actives have a fitted effect of over 60% in size
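Here the drug-naive KB-3-1 line serves as comparator for MDR sub-line selectivity; cells received compound titrations, 72 h at 37 °C, then CellTiter-Glo readout.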
MCF10A rerep: A quantitative high throughput screen for small molecules that induce DNA re-replication in MCF 10a normal breast cells; MCF 10A DNA re-replication, Hoechst nuclear intensity, 48 h; Potency, µM (series often up to 46.1 µM), without a hit: at the top dose activity, positive = re-replication, usual class: activators; 2.9% of 350,000 active; AID 624296, 2012; further: % of control where 0% means no effect; nearly all actives have a fitted effect of over 50% in size
SW480 rereplic: A quantitative high throughput screen for small molecules that induce DNA re-replication in SW480 colon adenocarcinoma cells; 1.8% of 340,000 active; Potency, µM (doses to about 46.1 µM), inactives show at the top dose re-replication activation, actives largely listed as activators; SW480 DNA re-replication, Hoechst DNA content imaging, 48 h; further: % of control where 0% means no effect; nearly all actives have a fitted effect of over 55% in size
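Cells (250 per well) received 23 nL compound or DMSO by pin tool and were kept 48 hr at 37 C, 5% CO2. Nuclei were then stained with Hoechst for 40 min and scanned for DNA content.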
PINK1 modulator: A Quantitative High throughput Screen to Identify Chemical Modulators of PINK1 Expression; PINK1 immunofluorescence, high-content cytometry, 24 h; Potency, µM (top dose mostly 76.6 µM), inactives show at the highest dose activation (PINK1 increase), actives largely listed as activators; 0.2% of 410,000 active; AID 624263, 2012; active means well fitted activation curve with a large enough effect; inconclusive means small, poorly fitted or top-dose-only effect; cell line not stated here; further: % of control where 0% means no effect; nearly all actives have a fitted effect of over 65% in size
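Fluorescence from anti-PINK1 antibody, together with nuclear and cell stains, was scanned on a laser-scanning cytometer. Before staining, stable-line cells were incubated 24 hours with compounds at 5 concentrations; primary antibody 12 h at 10 degrees C.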
KB-V1 MDR tox: qHTS assay for MDR1-selective chemotherapeutics: Primary screen using the drug-selected MDR subline cells KB-V1. Potency, µM (highest dose often 46.1 µM), usual class: cytotoxic. KB-V1 MDR cells viability, CellTiter-Glo, 72 h. AID 1347076, 2019. 3.4% of 400,000 active; further: on the % scale 0 is the no-effect control and ±100 the full control effect; nearly all actives have a fitted effect of over 60% in size
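In this primary screen, KB-V1 cells overexpressing P-gp are incubated with library compounds (lowest to highest concentration) for 72 h at 37 degrees C before a luminescent ATP viability read.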
Active calls of the source: *; i = inactive; ? = inconclusive; . = not tested or not shown; [ ] = remark or other dose. Unless noted, the call rests on the fitted dose curve; in most records, active means well fitted curve in the direction sought with a large enough effect; inconclusive means small, poorly fitted or top-dose-only effect, or another doubt; inactive means no such curve, though single readings can be large; an effect the other way counts as inactive or inconclusive. Potency means the concentration at half of the fitted maximal effect.

SMILES	KB-3-1 tox	MCF10A rerep	SW480 rereplic	PINK1 modulator	KB-V1 MDR tox
COc1cc(/C=C/C(=O)Nc2nc3ccc(S(=O)(=O)N(C)C)cc3s2)cc(OC)c1OC	?	?	10µM*	?	i
COc1ccc(-c2cc(C(=O)Nc3ccc(C(N)=O)cc3)c3ccccc3n2)cc1OC	?	?	18µM*	6%	i
CC(C)(C)NC(=O)c1cccc(NC(=O)CSc2ccc(Cl)cc2)c1	?	-3%	-147%	-1%	15µM*
O=C(COc1ccccc1Cl)Nc1ccc(N2CCCC2)cc1	i	?	16µM*	5%	i
O=C1CC(/C=C/c2ccccc2)(C(=O)NC2CCCC2)N1c1ccc(S(=O)(=O)N2CCCC2)cc1 (configuration not stated)	i	?	12%	3%	2.9µM*
CC(=O)Nc1cccc(-c2ccnc3c2CC(C(=O)NCc2cccc(Cl)c2)O3)c1 (configuration not stated)	?	.	.	12%	i
CN1CCN(C(=O)CCN2C(=O)/C(=C/c3ccccc3Cl)SC2=S)CC1	?	5.8µM*	?	-2%	?
CCOc1cc(CNc2ccc(O)cc2)cc(Cl)c1OCc1ccccc1	i	.	.	4%	i
COC(=O)c1c(NC(=O)CN(c2ccccc2)S(C)(=O)=O)sc2c1CCCC2	i	1%	-4%	6%	10µM*
COc1ccc2oc(C(=O)OCC(=O)N3CCCCC3C)c(C)c2c1 (configuration not stated)	i	1%	-4%	1%	21µM*
Cc1nn(C)c2c1c(C(F)(F)F)cc(=O)n2CC(=O)NC(C)(C)C	i	.	.	3%	i
CCOc1cc(/C=N/O)ccc1OCc1ccc([N+](=O)[O-])cc1	i	13%	10%	0%	i
CCOc1ccc(C2C=C(c3cccc(OC)c3)Nc3nnnn32)cc1 (configuration not stated)	i	.	.	2%	i
CCOc1ccccc1C1CC(=O)NC2=C1C(=O)CCC2 (configuration not stated)	?	?	18µM*	3%	?
O=C(N/N=C/c1cn(-c2ccccc2)nc1-c1cccs1)c1ccc(Cl)cc1	?	?	1%	-1%	15µM*
O=C(Nc1ccc(F)cc1)NC1CCCCC1	i	-4%	-3%	6%[38.3 µM]	i
Cc1ccc(-c2csc3nc[nH]c(=S)c23)cc1C	?	?	?	2%	13µM*
COc1cc(NS(C)(=O)=O)ccc1Nc1c2ccccc2nc2ccccc12	?	?	0.15µM*	-1%	18µM*
N#CCCN(C(=O)COC(=O)c1cc(=O)[nH]c2ccccc12)c1ccccc1	i	-5%	0%	5%	i
N#CC1=C(N)Oc2cc(N)ccc2C1c1cccc(Br)c1 (configuration not stated)	8.2µM*	1.6µM*	?	3%	?
Cc1ccc(C(=O)NNC(=O)c2ccc(S(=O)(=O)N3CCCCC3)cc2)cc1	i	?	16µM*	2%	i
CCOc1cc(C(=O)Nc2cc(C)ccc2OC)ccc1OCC(=O)N1CCCCC1	i	-35%	-147%	4%	7.3µM*
N#Cc1c(-c2ccc(Cl)cc2)c(C#N)c(=O)n(N)c1N	i	-5%	-9%	1%	i
CCCCCCc1cc2cc(C(=O)Nc3ccccc3OC)c(=O)oc2cc1O	?	0.65µM*	?	?	?
Cc1ccc(C)c(NC(=O)CN(C)C(=O)c2ccc(-c3cccc(C(F)(F)F)c3)o2)c1	i	20%	-3%	6%	18µM*
SMILES	KB-3-1 tox	MCF10A rerep	SW480 rereplic	PINK1 modulator	KB-V1 MDR tox
CCOc1ccccc1NC(=S)Nc1ncccc1C	18µM*	18µM*	?	6%	21µM*
CCOc1ccc(CN(C(=O)c2oc3cc(C)ccc3c2C)C2CCS(=O)(=O)C2)cc1 (configuration not stated)	?	15µM*	21µM*	2%[38.3 µM]	?
CCSc1cnn(-c2ccccc2)c(=O)c1Cl	i	?	?	4%	i
O=C(NNc1ncc(C(F)(F)F)cc1Cl)c1c(Cl)cccc1Cl	5.8µM*	6.5µM*	?	17%	2.9µM*
Cn1c2c(c3ccccc31)CCN(CCCCN1CCN(c3ccccc3)CC1)C2=O	i	?	?	-4%	5.8µM*
COc1ccc2c(c1)CCc1sc(NC(=O)c3ccco3)nc1-2	i	14%	-1%	1%	i
COc1cc(=O)n2c(c1C(=O)N(C)Cc1nonc1C)CCN(C(=O)c1ccc(C)c(C)c1)CC2	.	.	.	-1%	.
Cc1cccc(NC(=O)CS(=O)(=O)c2nc(-c3ccccc3)cn2-c2cccc(Cl)c2)c1C	i	.	.	1%	i
O=C(COc1ccc2ccccc2c1Br)N1CCCCC1	i	0%	3%	1%	i
c1ccc(-c2c3ccccc3nc3[nH]c4ccccc4c23)cc1	i	?	12µM*	16%	i
O=C1N(Cc2ccccc2F)c2ccccc2C12OCCCO2	i	-2%	1%	3%[38.3 µM]	i
C#CCn1cnc2c(cnn2-c2ccc(F)cc2)c1=O	i	.	.	-1%	i
CCc1cccc(C)c1NC(=O)CCCSc1nc2ccccc2s1	i	?	-3%	11%	?
CC(C)c1ccccc1NC(=O)Cn1c(/C=C/c2ccccc2)nc2ccccc21	i	10µM*	9.2µM*	3%	?
COc1cccc(CNCCc2c[nH]c3ccccc23)c1OCc1ccccc1	?	?	?	-4%	?
Cc1ccc(NC(=O)COc2ccccc2C(=O)Nc2ccccc2)cc1	i	.	.	3%	i
Cn1c(CSCc2ccc(F)cc2)nnc1SCC(=O)N1CCN(c2ccccc2)CC1	?	3%	-5%	3%	16µM*

Screening data: PubChem, National Center for Advancing Translational Sciences (NCATS)
